Experimental data reported in PubChem BioAssay AID743335 (Broad Institute, 2014).
Calls of active or inactive are those of the source.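 Rule for the calls: active = cell killing, with a fitted half-maximal concentration at or below twice the top valid dose tested; inconclusive = flat curve with moderate signal loss, or a poor fit; inactive = effect in the rising direction, plus the rest.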

Test: cell viability loss in HEK293T cells – ATP luminescence, dry powder, set 11, cytotoxicity control, dose response (AID 743335)
Settings: ATP luminescence (CellTiter-Glo), 72 h; series mostly up to 15 µM; activity change, negative = cytotoxicity: at the top concentration

SMILES	activity change, negative = cytotoxicity
CN(C)S(=O)(=O)c1ccc(N2CCCC2)c(C(=O)Nc2nccs2)c1	0.72% (inactive)
Cc1cnc(NC(=O)c2cc(S(=O)(=O)N3CCCCC3)ccc2N2CCCC2)s1	2.61% (inactive)
CN(C)S(=O)(=O)c1ccc(N2CCCC2)c(C(=O)Nc2nc3ccccc3s2)c1	-6.3% (inactive)
CN(C)S(=O)(=O)c1ccc(N2CCCC2)c(C(=O)Nc2cccc(F)c2)c1	-17.6% (inactive)
Cc1cnc(NC(=O)c2cc(S(=O)(=O)N(C)C)ccc2C2CCCC2)s1	-12.9% (inactive)
CN(C)S(=O)(=O)c1ccc(N2CCCC2)c(C(=O)Nc2ccccc2)c1	-12.8% (inactive)
Cc1cnc(NC(=O)c2cc(S(=O)(=O)N(C)C)ccc2N2CCCC2)s1	-25.8% (inactive)
COc1ccc2nc(NC(=O)c3cc(S(=O)(=O)N(C)C)ccc3N3CCCC3)sc2c1	-15.4% (inactive)
CN(C)CCCN(Cc1cc2ccccc2[nH]c1=O)C(=O)NCc1ccccc1	-7.88% (inactive)
Cc1cnc(NC(=O)c2cc(S(=O)(=O)N(C)C)ccc2N(C)C)s1	-17.5% (inactive)
CN(C)CCCN(Cc1cc2ccccc2[nH]c1=O)C(=O)Nc1ccccc1	-18.9% (inactive)
Cc1cnc(NC(=O)c2cc(S(=O)(=O)N3CCOCC3)ccc2N2CCCC2)s1	-2.27% (inactive)
Cc1ccc(NC(=O)c2cc(S(=O)(=O)N(C)C)ccc2N2CCCC2)cc1	-8.27% (inactive)
CCN(CC)c1ccc(S(=O)(=O)N(C)C)cc1C(=O)Nc1ncc(C)s1	-14.2% (inactive)
Cc1cnc(NC(=O)c2cc(S(=O)(=O)N(C)C)ccc2N2CCC2)s1	0.864% (inactive)
COc1cccc2sc(NC(=O)c3cc(S(=O)(=O)N(C)C)ccc3N3CCCC3)nc12	-2.09% (inactive)
Cc1csc(NC(=O)c2cc(S(=O)(=O)N(C)C)ccc2N2CCCC2)n1	-9.89% (inactive)
Cc1cnc(NC(=O)c2cc(S(=O)(=O)N3CCCC3)ccc2N2CCCC2)s1	-2.37% (inactive)
COc1ccc2sc(NC(=O)c3cc(S(=O)(=O)N(C)C)ccc3N3CCCC3)nc2c1	4.68% (inactive)
